Compound activity as filed in PubChem BioAssay.
TDP1 cell noCPT: qHTS for Inhibitors of human tyrosyl-DNA phosphodiesterase 1 (TDP1): qHTS in cells in absence of CPT. DT40 Tdp1-/- hTDP1 cells, no CPT, ATP luminescence, 48 h. Potency, µM (doses to about 46.2 µM), for inactives: at the highest dose activity change, negative = growth inhibition, actives largely listed as inhibitors. 15% of 420,000 active. AID 686978, 2013; also: % is scaled to controls: 0 for no effect and ±100 for the full control effect; nearly all actives have a fitted effect of over 55% in size
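Cells were dispensed at 400 per well, compounds added by pin tool, plates incubated ≥48 hr at 37 °C, then CellTiter-Glo added for 30 min at room temperature before luminescence reading. Line: DT40 Tdp1-/- complemented with hTDP1; camptothecin omitted.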
HT1080NT lethal: kills 2HG-producing HT-1080-NT fibrosarcoma cells; HT-1080-NT fibrosarcoma viability, CellTiter-Glo ATP luminescence, 48 h; Potency, µM (titrated, usually from 46.1 µM), without a hit: at the highest dose activity, negative = less viability, most hits filed as cytotoxic; 1.6% of 360,000 active;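 also: NT is the 2HG producing partner of a matched IDH1 knockdown line; 0% = DMSO-treated cells and -100% = media-only wells without cells; nearly all actives have a fitted effect of over 55% in size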
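Compounds were tested in concentration-response format on HT-1080-NT cells for 48 hours at 37 degrees C. Cell viability came from CellTiter-Glo luminescence; curves were classified by r2, response magnitude and activity.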
TGFb SMAD3 inh: blocks TGF-b signaling. HepG2 CAGA-GFP TGF-b/SMAD3 reporter, GFP fluorescence, 18 h; TGF-beta stimulated, 500 pg/mL final. 1.2% of 410,000 active. Potency, µM (titrated, usually from 46.1 µM), for inactives: top-dose activity, negative = inhibition, actives largely listed as inhibitors; also: % is scaled to controls: 0 for no effect and ±100 for the full control effect; nearly all actives have a fitted effect of over 65% in size
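TGF-beta reporter screen: HEPG2 CAGA-GFP, 1% FBS, 500 pg/mL TGF-beta final, 18 h; per-cell GFP summed per well; curves fitted and categorized by class.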
HepG2 tox: counter-screen for TGF-b inhibitors: cytotoxicity in HepG2 cells; HepG2 CAGA-GFP viability, ATP luminescence, 18 h; Potency, µM (series often up to 46.1 µM), for inactives: at the highest dose activity change, negative = cytotoxicity, actives largely listed as cytotoxic; 0.76% of 410,000 active; AID 588856
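CellTiter-Glo luminescence gave cytotoxicity after 18 hours at 37 degrees C. The cells were HepG2 CAGA-GFP in 1% FBS DMEM, stimulated with 500 pg/mL TGF-beta after compound addition. %Activity was normalised to no-cell wells (complete cell-killing) and DMSO (no toxicity), and curves were fitted and classified.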
HT1080 IDH1KD tx: HT-1080 IDH1 knockdown cell toxicity (counter line); HT-1080 IDH1 knockdown viability, ATP luminescence, 48 h; Potency, µM (series often up to 46.1 µM), without a hit: top-dose activity, negative = toxicity, actives largely listed as cytotoxic; 2% of 360,000 active; AID 686971;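 also: 0% = DMSO wells and -100% = cell-free medium wells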
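CellTiter-Glo luminescence after 48 h compound exposure at 37 degrees C of IDH1-knockdown HT-1080 cells in 5% FBS RPMI. %Activity scaled between DMSO wells and cell-free media wells, with curves fitted and assigned curve classes.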
DT40 TDP1 CPT: growth inhibition of DT40 Tdp1-/-;hTDP1 cells with camptothecin (screen for TDP1 inhibitors). chicken DT40 Tdp1-/-;hTDP1 cells + 20 nM CPT, ATP luminescence, 48 h. Potency, µM (highest dose often 46.2 µM), for the others: top-dose activity change, negative = growth inhibition, most hits filed as inhibitors. 12% of 420,000 active. AID 686979; also: % is scaled to controls: 0 for no effect and ±100 for the full control effect; nearly all actives have a fitted effect of over 55% in size
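Cell growth measured by CellTiter-Glo luminescence after a minimum 48 h, 37 C compound exposure with 20 nM CPT in Tdp1-knockout DT40 cells stably expressing hTDP1, seeded 400/well; qHTS titration format.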
An asterisk follows results filed as active; ? = inconclusive; . = not tested or not shown; [ ] = another dose, or the depositor's remark. Compounds with a hit are over-represented: about 17% of the library has one in this group of screens. Calls follow the shape of the dose curve; as a rule, active = well fitted curve in the direction sought with a large enough effect; inconclusive = small, poorly fitted or top-dose-only effect, or another doubt; inactive = no such curve, though single readings can be large; an effect the other way counts as inactive or inconclusive. Potency is read from the fitted curve at half-maximal effect.

SMILES | TDP1 cell noCPT | HT1080NT lethal | TGFb SMAD3 inh | HepG2 tox | HT1080 IDH1KD tx | DT40 TDP1 CPT
Cc1cccc(C(=O)NC(=S)N2CCN(C)CC2)c1 | ? | 13µM* | -6% | -11% | 10µM* | ?
CC(C)(C)OC(=O)NCCCC[C@H](NC(=O)c1[nH]cnc1C(=O)N[C@@H](Cc1ccccc1)C(=O)OC(C)(C)C)C(=O)OC(C)(C)C | 9.2µM* | -5% | ? | -9% | -17% | 21µM*
CC1(C)COC(c2ccc(F)c([N+](=O)[O-])c2)=N1 | 16µM* | ? | -24% | -4% | ? | 16µM*
CC(C)[C@H](N)C(=O)N1CCC(C(=O)N[C@@H](Cc2ccccc2)C(=O)NCc2ccc(F)cc2)CC1 | 0% | 2% | -1% | 3% | -1% | -1%
CN1C(=O)C2(C(C#N)=C(N)N(c3cc(Cl)cc(Cl)c3)C3=C2C(=O)CC(C)(C)C3)c2ccccc21 (stereo not drawn) | ? | -4% | 0% | -2% | 26% | 21µM*
CCNC(=O)CN(c1ccc(Oc2ccccc2)cc1)S(=O)(=O)c1ccccc1 | ? | -2% | -28% | 0% | -9% | -29%
CC1(C)CC(=O)C2=C(C1)OC(N)=C(C#N)C2C#Cc1ccccc1 (stereo not drawn) | 4.6µM* | ? | ? | -36% | ? | 5.2µM*
O=C(N1CCOCC1)N1c2ccccc2Sc2ccccc21 | 23µM* | ? | -4% | -30% | 14µM* | ?
COc1ccc(N2CCN(C(=O)CN(c3ccccc3)S(=O)(=O)c3ccc(OC)cc3)CC2)cc1 | 21µM* | 0% | -19% | -68% | -15% | ?
CN(C)c1ccc2nc3ccc(=O)cc-3sc2c1 | 1.6µM* | ? | ? | -104% | ? | 1.6µM*
COc1ccc(Nc2nc(N3CCOCC3)nc(N3CCOCC3)n2)cc1 | ? | -5% | 5% | -9% | -4% | -23%
COc1ncc2nc(-c3ccccc3)c(=O)n(C)c2n1 | -3% | . | . | . | . | -8%
COc1cccc(/C=C/C(=O)Nc2ccc3nc(N4CCN(C)CC4)cc(C)c3c2)c1OC | 5.2µM* | . | ? | -75% | . | 6.5µM*
O=C(Nc1ccn(CCOC(=O)c2ccccc2)c(=O)n1)c1ccccc1 | -29% | 2% | -5% | 1% | 6% | -7%
Cc1ccc(CC(CC(=O)O)C(=O)Nc2ccc(Cl)cc2)cc1 (stereo not drawn) | -8% | 5% | -4% | 1% | -3% | 3%
Cc1cc(C)cc(NC(=O)CSc2nnc(CNC(=O)c3ccco3)n2C)c1 | 29µM* | -1% | 11% | -4% | -3% | ?
CCC(C)Nc1nc(-c2c[nH]c3ccccc23)cs1 (stereo not drawn) | ? | ? | 13µM* | -59% | ? | -28%
CC(CC(=O)Nc1ccccc1C(F)(F)F)c1ccccc1 (stereo not drawn) | -23% | -1% | 6% | -27% | 1% | -11%
COc1ccc(NC(=O)C(c2ccc(C(F)(F)F)cc2)n2c(=O)c(-c3ccco3)nc3ccccc32)cc1 (stereo not drawn) | ? | 1% | . | . | -2% | ?
CCC(CC)NC(=O)COC(=O)c1cccc(C)c1O | -1% | 2% | -3% | -8% | 11% | -12%
COc1cc(C(=O)OCC(=O)N2CCNC2=O)cc(Cl)c1OC | -21% | -1% | 0% | 8% | 0% | 7%
Cc1nc2ccccn2c1C(=O)N/N=C/c1ccccc1[N+](=O)[O-] | -1% | -8% | 14% | 1% | 9% | -15%
COc1ccccc1N(CC(=O)Nc1ccc2c(c1)OCO2)S(=O)(=O)c1ccc(C)cc1 | 8.2µM* | . | ? | -18% | . | 23µM*
Cc1ccc2nc(-c3ccc(NC(=O)Cc4cccs4)cc3)[nH]c2c1 | ? | ? | ? | -65% | ? | 23µM*
CCCN1CNc2c(c(=O)[nH]c(=S)n2CCc2ccccc2Cl)C1 | 11µM* | 5% | . | . | 7% | ?
SMILES | TDP1 cell noCPT | HT1080NT lethal | TGFb SMAD3 inh | HepG2 tox | HT1080 IDH1KD tx | DT40 TDP1 CPT
CSc1ncc(Cl)c(C(=O)Nc2nc3ccc(F)cc3s2)n1 | 4% | . | 7% | -16% | . | 1%
Cc1nonc1CC(=O)N1CCc2c([nH]c3ccccc23)C1c1ccccc1F (stereo not drawn) | ? | -29% | 9% | -5% | -21% | ?
CC(=O)N1c2ccccc2Sc2ccccc21 | -30% | -2% | -3% | -16% | -3% | -4%
Cc1ccc(SCCC(=O)N/N=C/c2cccnc2)cc1 | -23% | 2% | -21% | -23% | -3% | ?
O=C(Oc1ccccc1Cl)c1ccc(-n2cncn2)nc1 | 9% | 8% | 34% | 9% | 15% | -5%
COc1cc(NC(=O)c2oc3ccccc3c2C)ccc1NC(=O)c1ccco1 | 18µM* | 0% | 7% | -19% | -16% | ?
O=C(Nc1nc2c(s1)CN(Cc1ccccc1)CC2)C1CCC1 | ? | -14% | 7% | 11µM* | -1% | ?
CC(=O)Nc1nonc1-c1nnc(SCc2ccccc2C)n1C | ? | . | -15% | -25% | . | ?
COc1ccc(NC(=O)c2nnn(Cc3ccc(Br)cc3F)c2N)c(OC)c1 | -16% | . | -9% | -35% | . | -25%
O=C(Cc1c(Cl)cccc1Cl)OCC(=O)c1ccc[nH]1 | ? | 11% | -2% | -55% | 0% | ?
CC1(C)CC(=O)C(CSC(=O)c2ccccc2)C(=O)C1 | 13µM* | 3% | -17% | -1% | -15% | 13µM*
CCCCCCNC(=O)c1cc(S(=O)(=O)N2CCc3ccccc32)ccc1F | ? | 1% | -1% | -20% | -2% | ?
